Where “and” joins values, the source holds several entries; their conditions need not be identical. Identical values can stand only once. Compounds without any hit were thinned out: in the full panel of roughly 79,000, 15% have a hit. Calls of active or inactive are those of the source. Cut-off read from the data, not from the text of the source: active = growth inhibition above about 70%; inactive = the rest.
What was measured:
[1] = NCI Yeast Anticancer Drug Screen. Data for the rad52 strain (AID 147);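 note: 0% = growth of vehicle-treated control cultures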; details: S. cerevisiae rad52 mutant growth inhibition, hits give high values
Outline: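 Inhibition of yeast growth, referenced to vehicle controls, was the measured output for a strain with defective DNA damage repair.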

[2] = NCI Yeast Anticancer Drug Screen. Data for the wt1 strain (AID 149);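 note: 0% = growth of vehicle-treated wt1 cultures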; details: S. cerevisiae wt1 strain (SPY 50644) growth inhibition, hits give high values
Outline: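 Using yeast strain wt1, compound-induced growth inhibition was determined against vehicle-treated cultures.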

[3] = NCI Yeast Anticancer Drug Screen. Data for the rad50EPP+ strain (AID 151);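 note: 0% = growth of vehicle-treated control cultures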; details: S. cerevisiae rad50 mutant strain, hits give high values
Outline: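 Genetically defined yeast (rad50EPP+, DNA damage repair alteration) is grown with compound, and inhibition of growth is expressed relative to vehicle-treated controls.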

[4] = NCI Yeast Anticancer Drug Screen. Data for the mgt1 strain (AID 153); details: S. cerevisiae mgt1 mutant growth inhibition, hits give high values
Outline: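 In the mgt1 strain, test compounds were added and growth inhibition was determined relative to vehicle-treated controls.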

[5] = NCI Yeast Anticancer Drug Screen. Data for the rad50 strain (AID 155);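 note: 0% = growth of vehicle-only cultures of the same strain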; details: S. cerevisiae rad50 strain growth inhibition, hits give high values
Outline: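 Relative growth inhibition (compound vs vehicle) was measured in yeast with a defined repair-gene alteration.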

[6] = NCI Yeast Anticancer Drug Screen. Data for the mec2-1 strain (AID 157); details: S. cerevisiae mec2-1 strain, hits give high values
Outline: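 Each compound was tested on mec2-1 yeast, a strain altered in DNA damage repair or cell cycle control. Growth inhibition is reported relative to vehicle.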

[7] = NCI Yeast Anticancer Drug Screen. Data for the sgs1 mgt1 strain (AID 161);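 note: 0% = growth of cultures given vehicle only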; details: S. cerevisiae sgs1 mgt1 strain, hits give high values
Outline: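 Test agents were incubated with a DNA-repair-mutant yeast strain. Growth was then read and compared against vehicle-treated controls.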

[8] = NCI Yeast Anticancer Drug Screen. Data for the cln2 rad14 strain (AID 165);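 note: 0% = growth equal to vehicle treated cultures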; details: S. cerevisiae cln2 rad14 strain, hits give high values
Outline: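 Test compounds were added to cln2 rad14 yeast cultures; inhibition of growth was then determined by comparison with vehicle treatment.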

[9] = NCI Yeast Anticancer Drug Screen. Data for the bub3 strain (AID 167); details: S. cerevisiae bub3 mutant strain, hits give high values
Outline: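 Screening used yeast with an engineered genetic alteration affecting cell cycle control. Compound-exposed cultures were compared with vehicle cultures, and reduced growth was taken as inhibition.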

[10] = NCI Yeast Anticancer Drug Screen. Data for the wt2 strain (AID 169);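 note: 0% = growth of vehicle-treated yeast cultures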; details: S. cerevisiae wt2 strain growth inhibition, hits give high values
Outline: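 The panel's yeast strains carry defined changes in DNA repair or cell cycle genes. Each strain is grown with compound, and growth loss is scored relative to vehicle.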

[11] = NCI Yeast Anticancer Drug Screen. Data for the mlh1 strain (AID 171);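 note: 0% = growth of vehicle-treated control cultures of the same strain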; details: S. cerevisiae mlh1 strain growth inhibition, hits give high values
Outline: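 Inhibition values reflect reduced yeast growth in the presence of compound, referenced to vehicle controls, using a strain chosen for its alteration in DNA repair or cell cycle control.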

[12] = NCI Yeast Anticancer Drug Screen. Data for the sgs1 strain (AID 173);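 note: 0% = growth of vehicle-only control cultures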; details: S. cerevisiae sgs1 mutant, hits give high values
Outline: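 Vehicle-treated cultures served as reference for growth inhibition of a yeast strain altered in DNA damage repair or cell cycle control after compound exposure.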

[13] = NCI Yeast Anticancer Drug Screen. Data for the mlh1 rad18 strain (AID 175); details: S. cerevisiae mlh1 rad18 strain growth inhibition, hits give high values
Outline: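 Inhibition values reflect reduced growth of mutant yeast versus vehicle-treated controls following compound exposure; the mutations affect DNA damage repair.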

[14] = NCI Yeast Anticancer Drug Screen. Data for the rad18 strain (AID 177); details: S. cerevisiae rad18 mutant growth inhibition, hits give high values
Outline: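 Steps: expose repair-mutant yeast to compound; measure growth; express as inhibition relative to vehicle control.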

[15] = NCI Yeast Anticancer Drug Screen. Data for the rad14 strain (AID 159);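 note: 0% = growth of vehicle-treated control cultures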; details: S. cerevisiae rad14 strain growth inhibition, hits give high values
Outline: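 Screen for anticancer potential: a yeast strain altered in DNA damage repair is grown with compound, and reduced growth is quantified against vehicle controls.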

[16] = at 5.0 µM (retest, dose inferred, filed as 0.5)
[17] = at 50.0 µM (retest, dose inferred, filed as 5.0)

Measured: growth inhibition

CN(C)CCSC1=Nc2ccc(Cl)cc2C(c2ccccc2Cl)=NC1
inactive: [1]; at 1.2 µM -1% | [1]; at 3.7 µM -8% | [1]; at 11.0 µM 3% | [1]; at 33.0 µM 4% | [1]; at 100.0 µM 51% | [2]; at 1.2 µM -1% | [2]; at 3.7 µM -1% | [2]; at 11.0 µM 0% | [2]; at 33.0 µM 2% | [2]; at 100.0 µM -1% | [3]; at 1.2 µM -3% | [3]; at 3.7 µM -2% | [3]; at 11.0 µM -2% | [3]; at 33.0 µM -3% | [3]; at 100.0 µM 0% | [4]; at 1.2 µM -2% | [4]; at 3.7 µM -1% | [4]; at 11.0 µM 0% | [4]; at 33.0 µM 6% | [4]; at 100.0 µM 66% | [5]; at 1.2 µM -1% | [5]; at 3.7 µM 2% | [5]; [16] 12% | [5]; at 11.0 µM 2% | [5]; at 33.0 µM 8% | [5]; [17] 47% | [5]; at 50.0 µM 61.8% and 39.5% | [5]; at 100.0 µM 51% | [6]; at 1.2 µM -2% | [6]; at 3.7 µM -2% | [6]; [16] 3% | [6]; at 11.0 µM 0% | [6]; at 33.0 µM 9% | [6]; [17] 12% | [6]; at 50.0 µM -4.25% and -24.8% | [6]; at 100.0 µM 33% | [7]; [16] 11% | [7]; [17] 47% | [7]; at 50.0 µM 50% and 24.2% | [8]; [16] 4% | [8]; [17] 8% | [8]; at 50.0 µM 15.7% and -4.25% | [9]; at 1.2 µM -1% | [9]; at 3.7 µM -3% | [9]; [16] 0% | [9]; at 11.0 µM -3% | [9]; at 33.0 µM 9% | [9]; [17] 52% | [9]; at 50.0 µM 61.9% and 10.9% | [9]; at 100.0 µM 50% | [10]; at 1.2 µM -3% | [10]; at 3.7 µM -3% | [10]; at 11.0 µM -8% | [10]; at 33.0 µM -6% | [10]; at 100.0 µM 63% | [11]; at 1.2 µM -1% | [11]; at 3.7 µM -4% | [11]; at 11.0 µM -1% | [11]; at 33.0 µM -27% | [11]; at 100.0 µM 64% | [12]; at 1.2 µM -2% | [12]; at 3.7 µM -1% | [12]; at 11.0 µM 0% | [12]; at 33.0 µM 16% | [13]; [16] 4% | [13]; [17] 28% | [13]; at 50.0 µM 40.2% and 7.1% | [14]; at 1.2 µM -2% | [14]; at 3.7 µM -1% | [14]; at 11.0 µM 6% | [14]; at 33.0 µM 15% | [14]; at 100.0 µM 47%
active: [12]; at 100.0 µM 70%

O=C1C=CC(=O)C1(Br)Br
inactive: [1]; at 1.2 µM 7% | [1]; at 3.7 µM 24% | [1]; at 11.0 µM 62% | [2]; at 1.2 µM -1% | [2]; at 3.7 µM 0% | [2]; at 11.0 µM 8% | [2]; at 33.0 µM 66% | [3]; at 1.2 µM 2% | [3]; at 3.7 µM 15% | [3]; at 11.0 µM 33% | [4]; at 1.2 µM 1% | [4]; at 3.7 µM -4% | [4]; at 11.0 µM 25% | [5]; at 1.2 µM 4% | [5]; at 3.7 µM 24% | [5]; [16] 21% | [5]; at 11.0 µM 65% | [6]; at 1.2 µM 1% | [6]; at 3.7 µM 5% | [6]; [16] 3% | [6]; at 11.0 µM 23% | [15]; at 1.2 µM 1% | [15]; at 3.7 µM 13% | [15]; at 11.0 µM 28% | [7]; [16] 54% | [9]; at 1.2 µM 3% | [9]; at 3.7 µM 3% | [9]; [16] 28% | [9]; at 11.0 µM 18% | [10]; at 1.2 µM -4% | [10]; at 3.7 µM -4% | [10]; at 11.0 µM 24% | [11]; at 1.2 µM 1% | [11]; at 3.7 µM 11% | [11]; at 11.0 µM 36% | [12]; at 1.2 µM -13% | [12]; at 3.7 µM -14% | [14]; at 1.2 µM 15% | [14]; at 3.7 µM 40%
active: [1]; at 33.0 µM 95% | [1]; at 100.0 µM 99% | [2]; at 100.0 µM 99% | [3]; at 33.0 µM 71% | [3]; at 100.0 µM 99% | [4]; at 33.0 µM 91% | [4]; at 100.0 µM 99% | [5]; at 33.0 µM 94% | [5]; [17] 99% | [5]; at 50.0 µM 99.6% | [5]; at 100.0 µM 99% | [6]; at 33.0 µM 77% | [6]; [17] 100% | [6]; at 50.0 µM 99.8% | [6]; at 100.0 µM 99% | [15]; at 33.0 µM 88% | [15]; at 100.0 µM 99% | [7]; [17] 99% | [7]; at 50.0 µM 99.2% | [9]; at 33.0 µM 95% | [9]; [17] 99% | [9]; at 50.0 µM 99.4% | [9]; at 100.0 µM 99% | [10]; at 33.0 µM 97% | [10]; at 100.0 µM 99% | [11]; at 33.0 µM 95% | [11]; at 100.0 µM 99% | [12]; at 11.0 µM 75% | [12]; at 33.0 µM 99% | [12]; at 100.0 µM 99% | [13]; [16] 78% | [13]; [17] 99% | [13]; at 50.0 µM 99.2% | [14]; at 11.0 µM 77% | [14]; at 33.0 µM 95% | [14]; at 100.0 µM 99%

Source: PubChem BioAssay (NCI)
